For eight sequences, binding signal results are on record in publication PMC11006913.

Common to all, as to assay: PBM; 200 nM protein, PBS
Details in all cases: dsDNA, one strand shown

Test [1] has as its target HOXC10 (Homo sapiens, UniProt Q9NYD6 254-340).
Test [2] deals with ALX3 (Homo sapiens, UniProt O95076 139-225, N203Q).
The target in test [3] is HOXC10 (Homo sapiens, UniProt Q9NYD6 254-340, K271E).
Test [4] deals with ALX3 (Homo sapiens, UniProt O95076 139-225).
Test [5] addresses ALX3 (Homo sapiens, UniProt O95076 139-225, L168Q).
In test [6] the target is ALX3 (Homo sapiens, UniProt O95076 139-225, L168V).
Test [7] deals with ALX3 (Homo sapiens, UniProt O95076 139-225, N203S).
Test [8] concerns the target HOXD13 (Homo sapiens, UniProt P35453 263-343, T313R).
In test [9] the target is HOXD13 (Homo sapiens, UniProt P35453 263-343).
Test [10] has as its target HOXD13 (Homo sapiens, UniProt P35453 263-343, T313A).
Test [11] concerns the target HOXA2 (Homo sapiens, UniProt O43364 129-215, R185T).
For test [12], the target named is MSX2 (Homo sapiens, UniProt P35548 130-214, R199I).
The target in test [13] is HOXA2 (Homo sapiens, UniProt O43364 129-215, R185K).
Test [14] concerns the target MSX2 (Homo sapiens, UniProt P35548 130-214).
For test [15], the target named is MSX2 (Homo sapiens, UniProt P35548 130-214, F161Y).
Test [16] concerns the target HOXA2 (Homo sapiens, UniProt O43364 129-215, Y150S).
The target of test [17] is HOXA2 (Homo sapiens, UniProt O43364 129-215).
The target in another test is T1, NKX2-6 (Homo sapiens, UniProt A6NCS4 118-204, R150C).
T1 sequence: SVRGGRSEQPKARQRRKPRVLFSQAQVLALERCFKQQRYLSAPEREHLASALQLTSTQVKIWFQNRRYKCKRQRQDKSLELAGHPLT

The target of test [18] is HOXB6 (Homo sapiens, UniProt P17509 132-218, K202E).
Test [19] deals with PROP1 (Homo sapiens, UniProt O75360 56-141).
In test [20] the target is PROP1 (Homo sapiens, UniProt O75360 56-141, R99H).
In test [21] the target is PROP1 (Homo sapiens, UniProt O75360 56-141, F88S).
Test [22] concerns the target HOXB6 (Homo sapiens, UniProt P17509 132-218).

Chain of HOXC10 (Homo sapiens, UniProt Q9NYD6 254-340) (Q9NYD6 254-340): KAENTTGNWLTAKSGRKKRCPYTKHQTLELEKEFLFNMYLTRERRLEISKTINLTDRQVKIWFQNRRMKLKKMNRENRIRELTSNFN
Chain of HOXC10 (Homo sapiens, UniProt Q9NYD6 254-340, K271E) (Q9NYD6 254-340 K271E): as the sequence (Q9NYD6 254-340) above, with K18E counted along it
Chain of HOXA2 (Homo sapiens, UniProt O43364 129-215, Y150S) (O43364 129-215 Y150S): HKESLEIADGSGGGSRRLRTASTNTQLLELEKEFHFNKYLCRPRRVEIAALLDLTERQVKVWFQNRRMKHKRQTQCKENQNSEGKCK
Chain of HOXA2 (Homo sapiens, UniProt O43364 129-215, R185K) (O43364 129-215 R185K): as the sequence (O43364 129-215 Y150S) above, with S22Y, R57K counted along it
Chain of HOXD13 (Homo sapiens, UniProt P35453 263-343) (P35453 263-343): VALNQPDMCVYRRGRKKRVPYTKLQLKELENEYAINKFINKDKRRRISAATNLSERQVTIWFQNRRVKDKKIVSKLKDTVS
Chain of HOXA2 (Homo sapiens, UniProt O43364 129-215, R185T) (O43364 129-215 R185T): as the sequence (O43364 129-215 Y150S) above, with S22Y, R57T counted along it
Chain of HOXA2 (Homo sapiens, UniProt O43364 129-215) (O43364 129-215): as the sequence (O43364 129-215 Y150S) above, with S22Y counted along it
Chain of HOXD13 (Homo sapiens, UniProt P35453 263-343, T313R) (P35453 263-343 T313R): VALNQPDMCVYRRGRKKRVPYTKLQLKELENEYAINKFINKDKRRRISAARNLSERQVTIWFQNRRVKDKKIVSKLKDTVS
Chain of ALX3 (Homo sapiens, UniProt O95076 139-225, L168V) (O95076 139-225 L168V): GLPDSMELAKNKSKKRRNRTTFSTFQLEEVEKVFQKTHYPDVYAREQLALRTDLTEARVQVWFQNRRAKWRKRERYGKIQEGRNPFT
Chain of HOXB6 (Homo sapiens, UniProt P17509 132-218) (P17509 132-218): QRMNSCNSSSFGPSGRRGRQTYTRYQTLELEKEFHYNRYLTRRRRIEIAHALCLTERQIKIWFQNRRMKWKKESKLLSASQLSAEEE
Chain of PROP1 (Homo sapiens, UniProt O75360 56-141) (O75360 56-141): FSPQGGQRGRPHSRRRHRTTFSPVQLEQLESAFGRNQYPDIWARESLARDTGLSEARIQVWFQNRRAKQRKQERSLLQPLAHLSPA
Chain of ALX3 (Homo sapiens, UniProt O95076 139-225, L168Q) (O95076 139-225 L168Q): as the sequence (O95076 139-225 L168V) above, with V30Q counted along it
Chain of HOXB6 (Homo sapiens, UniProt P17509 132-218, K202E) (P17509 132-218 K202E): as the sequence (P17509 132-218) above, with K71E counted along it
Chain of MSX2 (Homo sapiens, UniProt P35548 130-214, F161Y) (P35548 130-214 F161Y): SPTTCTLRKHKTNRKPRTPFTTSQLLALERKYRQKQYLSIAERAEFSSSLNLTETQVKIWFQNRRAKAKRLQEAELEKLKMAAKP
Chain of MSX2 (Homo sapiens, UniProt P35548 130-214, R199I) (P35548 130-214 R199I): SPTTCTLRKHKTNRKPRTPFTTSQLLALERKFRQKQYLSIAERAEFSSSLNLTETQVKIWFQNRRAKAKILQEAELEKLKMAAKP
Chain of HOXD13 (Homo sapiens, UniProt P35453 263-343, T313A) (P35453 263-343 T313A): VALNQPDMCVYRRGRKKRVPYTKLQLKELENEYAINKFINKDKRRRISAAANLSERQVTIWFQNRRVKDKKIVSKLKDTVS
Chain of ALX3 (Homo sapiens, UniProt O95076 139-225, N203Q) (O95076 139-225 N203Q): as the sequence (O95076 139-225 L168V) above, with V30L, N65Q counted along it
Chain of ALX3 (Homo sapiens, UniProt O95076 139-225, N203S) (O95076 139-225 N203S): as the sequence (O95076 139-225 L168V) above, with V30L, N65S counted along it
Chain of PROP1 (Homo sapiens, UniProt O75360 56-141, F88S) (O75360 56-141 F88S): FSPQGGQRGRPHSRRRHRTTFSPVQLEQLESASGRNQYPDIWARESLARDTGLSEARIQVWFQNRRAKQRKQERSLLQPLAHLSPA
Chain of ALX3 (Homo sapiens, UniProt O95076 139-225) (O95076 139-225): as the sequence (O95076 139-225 L168V) above, with V30L counted along it
Chain of PROP1 (Homo sapiens, UniProt O75360 56-141, R99H) (O75360 56-141 R99H): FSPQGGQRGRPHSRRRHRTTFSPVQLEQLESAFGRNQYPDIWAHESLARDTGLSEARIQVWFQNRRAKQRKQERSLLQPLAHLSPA
Chain of MSX2 (Homo sapiens, UniProt P35548 130-214) (P35548 130-214): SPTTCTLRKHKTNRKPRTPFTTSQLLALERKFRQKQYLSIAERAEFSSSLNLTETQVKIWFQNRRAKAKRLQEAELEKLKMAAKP

Turning to CGAAGGGC, the binding signal was 9.97 upbm affinity estimate (log intensity, higher = more binding, comparable within an allelic series) with HOXC10 [1]; 7.68 upbm affinity estimate (log intensity, higher = more binding, comparable within an allelic series) with ALX3 [2]; 10.1 upbm affinity estimate (log intensity, higher = more binding, comparable within an allelic series) with HOXC10 [3]; 7.61 upbm affinity estimate (log intensity, higher = more binding, comparable within an allelic series) in the test with ALX3 [4]; 7.69 upbm affinity estimate (log intensity, higher = more binding, comparable within an allelic series) with ALX3 [5]; 7.8 upbm affinity estimate (log intensity, higher = more binding, comparable within an allelic series) in the test with ALX3 [6]. In the test with ALX3 [7], the binding signal is 7.67 upbm affinity estimate (log intensity, higher = more binding, comparable within an allelic series).
Turning to AGATATGG, the binding signal with HOXC10 [1] is 10.7 upbm affinity estimate (log intensity, higher = more binding, comparable within an allelic series).
CTTTATTA: the binding signal in the test with HOXC10 [1] is 12.2 upbm affinity estimate (log intensity, higher = more binding, comparable within an allelic series); with HOXD13 [8] it was 10.6 upbm affinity estimate (log intensity, higher = more binding, comparable within an allelic series); in the test with HOXD13 [9] it was 11.8 upbm affinity estimate (log intensity, higher = more binding, comparable within an allelic series); with HOXC10 [3], 11.7 upbm affinity estimate (log intensity, higher = more binding, comparable within an allelic series); in the test with HOXD13 [10], 11.5 upbm affinity estimate (log intensity, higher = more binding, comparable within an allelic series).
Regarding GCCCGCAC, the binding signal was 10.1 upbm affinity estimate (log intensity, higher = more binding, comparable within an allelic series) with HOXC10 [1]; 7.43 upbm affinity estimate (log intensity, higher = more binding, comparable within an allelic series) with HOXA2 [11]; 9.56 upbm affinity estimate (log intensity, higher = more binding, comparable within an allelic series) in the test with MSX2 [12]; 10.2 upbm affinity estimate (log intensity, higher = more binding, comparable within an allelic series) in the test with HOXA2 [13]; 9.97 upbm affinity estimate (log intensity, higher = more binding, comparable within an allelic series) in the test with HOXC10 [3]; 9.65 upbm affinity estimate (log intensity, higher = more binding, comparable within an allelic series) in the test with MSX2 [14]. The binding signal with MSX2 [15] was 9.65 upbm affinity estimate (log intensity, higher = more binding, comparable within an allelic series); with HOXA2 [16], 10.4 upbm affinity estimate (log intensity, higher = more binding, comparable within an allelic series); with HOXA2 [17], 7.36 upbm affinity estimate (log intensity, higher = more binding, comparable within an allelic series).
For CAATATGG, the binding signal with HOXC10 [1] was 10.7 upbm affinity estimate (log intensity, higher = more binding, comparable within an allelic series); in the test with HOXD13 [8], 10 upbm affinity estimate (log intensity, higher = more binding, comparable within an allelic series); with HOXD13 [9] it was 10.5 upbm affinity estimate (log intensity, higher = more binding, comparable within an allelic series).
Turning to CGCCCCCC, the binding signal is 9.91 upbm affinity estimate (log intensity, higher = more binding, comparable within an allelic series) with HOXC10 [1]; 6.85 upbm affinity estimate (log intensity, higher = more binding, comparable within an allelic series) with HOXA2 [11]; 9.91 upbm affinity estimate (log intensity, higher = more binding, comparable within an allelic series) with HOXA2 [13]; 9.87 upbm affinity estimate (log intensity, higher = more binding, comparable within an allelic series) with HOXC10 [3]; 10.3 upbm affinity estimate (log intensity, higher = more binding, comparable within an allelic series) in the test with HOXA2 [16]; 6.92 upbm affinity estimate (log intensity, higher = more binding, comparable within an allelic series) with HOXA2 [17].
In the case of ACCGGGCT, the binding signal with HOXC10 [1] is 10.1 upbm affinity estimate (log intensity, higher = more binding, comparable within an allelic series); with NKX2-6 it was 9.65 upbm affinity estimate (log intensity, higher = more binding, comparable within an allelic series); with HOXC10 [3], 10.1 upbm affinity estimate (log intensity, higher = more binding, comparable within an allelic series).
Regarding GGGGGGAA, the binding signal was 10 upbm affinity estimate (log intensity, higher = more binding, comparable within an allelic series) in the test with HOXC10 [1]; 9 upbm affinity estimate (log intensity, higher = more binding, comparable within an allelic series) with HOXB6 [18]; 9.95 upbm affinity estimate (log intensity, higher = more binding, comparable within an allelic series) with HOXC10 [3]; 6.74 upbm affinity estimate (log intensity, higher = more binding, comparable within an allelic series) with PROP1 [19]; 6.57 upbm affinity estimate (log intensity, higher = more binding, comparable within an allelic series) with PROP1 [20]; 6.2 upbm affinity estimate (log intensity, higher = more binding, comparable within an allelic series) in the test with PROP1 [21]. In the test with HOXB6 [22], the binding signal was 9.07 upbm affinity estimate (log intensity, higher = more binding, comparable within an allelic series).
